Measurements published in the OligoGym collection.

Target: FGFR1
Test: pooled miR-30 sensor sort-seq; sequence = guide strand
Conditions: shRNA
Note: reference of the scale not given here.

| Sequence | sensor-assay potency score (higher = more potent) |
| --- | --- |
| TTGAACTTCACTGTCTTGGCAG | 0.751 |
| TCATTCTCCACAATGCAGGTGT | 0.557 |
| TTGTGCACAGCCATCTGGCTGT | -0.135 |
| TAGCGGTGCAGAGTGTGGCTGT | -0.244 |
| TTGTCGGTGGTATTAACTCCAG | -1.38 |
| ATCATGTACAGCTCGTTGGTGC | -0.372 |
| TTTGTGTTTTCTTCATAGCTAT | -0.428 |
| TTACACATGAACTCCACGTTGC | 0.903 |
| TTGTAGACGATGACCGACCCCA | -0.237 |

Target: FHOD1
Test: as above
Conditions: shRNA

| Sequence | sensor-assay potency score (higher = more potent) |
| --- | --- |
| TTGTAGATGCTCCTCTCGCTGG | -0.582 |
| ATGACTGTCAGCATCTCCCCGG | -0.753 |
| TACAAACACCAACAGCAGCTTC | -0.751 |
| TAGCTTCTCAATGCCATCCTTG | -0.31 |
| TTCTACAAACACCAACAGCAGC | -1.07 |
| TCTGTCTCGGTGATCATGCGTC | -0.332 |
| TTGCAGAGCACAATCCTCCAAC | -0.554 |
| TTGTTGATGAGGGTGACCGTGT | -0.769 |
| TTTGTAGATGCTCCTCTCGCTG | -1.11 |
| TCGTAGAGCACAAGCTGCGTGC | -0.434 |
| TTCTTCGATGTCTCCATCCTCC | -0.285 |

Target: FH
Test: as above
Conditions: shRNA

| Sequence | sensor-assay potency score (higher = more potent) |
| --- | --- |
| TATTGCATTAGCAATCTTTGGA | 0.0448 |
| TTTATTAACATGATCGTTGGGA | 0.847 |
| AACATAACCACTAAATTCCTGC | -0.241 |
| TTGCTTCACACTGAGTAGGGTT | -0.374 |
| TAACACATTTTTAATCATCATT | -1.28 |
| TTGTCTGAGTTCCTGATCCAGT | -0.75 |
| TTACATTCATATTTGTCTGAGT | 0.037 |
| TTTGCTATCTTCATCAGACTGC | 0.482 |
| TTGCATTAGCAATCTTTGGATC | -0.818 |
| TTAAAGTTCATCGTAGATCTCA | 0.281 |
| TGGATCAAGACCATAATCCTGG | 0.098 |
| TTCATCAGCTTGTTGATCCTTT | 0.529 |
| TTTACTTGTTGAACATAACCAC | 0.162 |
| TATTGCAGCAGCAATGTGCATT | -0.245 |
| TCTTAGACCTAGCACATCCTAG | -0.529 |
| TTTACATTCATATTTGTCTGAG | -0.0374 |
| TATATGAGGATTGAGAGCTGTC | 0.308 |
| TTTCCTTTAAGGTTGATCCATT | -0.612 |
| TCATATTTGTCTGAGTTCCTGA | 0.043 |
| TTTCCTTTCAAACTTATCCGTT | -0.472 |
